High-throughput results (PubChem BioAssay)
FLuc counter: firefly luciferase modulation, counter-screen for miR-21 project; P08659; purified FLuc, Km substrates, luminescence inhibition; Potency, µM (titrated, usually from 57.5 µM), actives largely listed as inhibitors; actives 6.9% (n = 360,000); further: nearly all actives have a fitted effect of over 55% in size
Target sequence (P08659 whole entry, looked up): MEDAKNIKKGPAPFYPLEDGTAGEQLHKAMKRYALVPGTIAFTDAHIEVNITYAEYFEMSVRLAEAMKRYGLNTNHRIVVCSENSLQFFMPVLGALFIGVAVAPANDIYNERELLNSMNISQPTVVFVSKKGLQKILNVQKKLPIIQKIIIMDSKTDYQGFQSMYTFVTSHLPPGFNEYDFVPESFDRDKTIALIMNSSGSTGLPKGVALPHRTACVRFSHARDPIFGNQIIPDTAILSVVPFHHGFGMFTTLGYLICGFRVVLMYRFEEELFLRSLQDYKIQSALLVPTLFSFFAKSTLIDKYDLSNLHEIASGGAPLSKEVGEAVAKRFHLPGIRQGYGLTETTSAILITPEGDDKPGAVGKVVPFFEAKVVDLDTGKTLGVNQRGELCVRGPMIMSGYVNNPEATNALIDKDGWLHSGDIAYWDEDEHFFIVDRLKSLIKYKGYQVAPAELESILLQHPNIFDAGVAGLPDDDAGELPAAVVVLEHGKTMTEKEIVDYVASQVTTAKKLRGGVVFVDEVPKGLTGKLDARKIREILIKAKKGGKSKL
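Purified P. pyralis luciferase, 10 nM final, with Km-level 10 uM D-luciferin and 10 uM ATP in 50 mM Tris acetate pH 7.5, 10 mM Mg acetate, 0.01% Tween-20, 0.05% BSA; 6-point qHTS titration about 60 µM downward; luminescence read.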
Rab9 prom act: activates the Rab9 promoter; actives 2.8% (n = 320,000); Potency, µM (doses to about 9.22 µM), actives largely listed as activators; Huh7 Rab9 promoter-luciferase reporter, luminescence, 24 h; further: nearly all actives have a fitted effect of over 60% in size
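Promoter activation is measured as luciferase luminescence in Huh7 cells stably transfected with a Rab9 promoter–luciferase construct, following 24 h compound exposure at 37 °C and 10 min reagent incubation at ambient temperature.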
Luc counter: Kinase-Glo luciferase inhibition (counter-screen); Kinase-Glo luciferase, ATP luminescence, 8 min; Potency, µM (highest dose often 38.3 µM), usual class: inhibitors; actives 0.28% (n = 200,000); AID 1379; further: nearly all actives have a fitted effect of over 60% in size
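Recombinant Kinase-Glo luciferase, 10 uM ATP (linear range), luciferin; imidazole pH 7.2 / KCl / MgCl2 / Tween / BSA buffer; 8 min RT; luminescence.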
ELG1 genotox: inducers of genotoxicity in HEK293T ELG1-luciferase cells. Potency, µM (doses to about 46 µM), hits mostly activators. actives 1.3% (n = 330,000). AID 504466. HEK293T ELG1-luciferase reporter, luminescence, 16 h; further: nearly all actives have a fitted effect of over 60% in size
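HEK293T cells expressing luciferase-tagged ELG1 were treated with compound or DMSO for 16 hr at 37°C. Luciferase activity was then read after 30 min with ONE-Glo at room temperature; rising signal flags genetic stress.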
NPC1 promoter act: NPC1 promoter activation. Huh7 NPC1 promoter luciferase reporter, 24 h. Potency, µM (highest dose often 9.22 µM), actives largely listed as activators. actives 2.4% (n = 320,000); further: nearly all actives have a fitted effect of over 60% in size
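In 1536-well qHTS, Huh7 cells harboring an NPC1 promoter–luciferase construct received compound for 24 h; activation was quantified by luminescence following luciferase reagent addition.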
SMN2 splice up: enhancers of SMN2 splice variant expression. HEK293 SMN2-luciferase splicing reporter, luminescence, 30-36 h. Potency, µM (series often up to 46.1 µM), most hits filed as activators. actives 2.8% (n = 210,000). AID 1458; further: nearly all actives have a fitted effect of over 55% in size
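qHTS luciferase splicing reporter: luminescence rises when SMN2 exon 7 is included in transfected HEK293 cells. Compound exposure lasted 30-36 h at 37C, with 4.5 mM final sodium butyrate as control, followed by a ONE-Glo read.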
A number is an active result; 0 = inactive; ? = inconclusive; - = no result given; [ ] = dose if it differs, or a comment. Rows were chosen to be rich in hits. Some 7.4% of all compounds tested hit in one or more screens of this group. The call rests on the fitted dose curve; in most records, active means well fitted curve in the direction sought with a large enough effect; inconclusive means small, poorly fitted or top-dose-only effect, or another doubt; inactive means no such curve, though single readings can be large; an effect the other way counts as inactive or inconclusive.

SMILES	FLuc counter	Rab9 prom act	Luc counter	ELG1 genotox	NPC1 promoter act	SMN2 splice up
CC(C)(C)C1CCc2c(sc3ncn(N)c(=N)c23)C1 (stereo not drawn)	0	0	-	0	0	-
CC(=O)Nc1cc2nn(-c3ccccc3)nc2cc1C	2.4µM	0.56µM	-	3.3µM	0.63µM	-
CCc1ccc(Nc2nnc(SCC(=O)Nc3cccc(S(=O)(=O)NC4=NCCCCC4)c3)s2)cc1	0.477µM	?	0	0	?	12.6µM
O=C(Nc1nnc(S(=O)(=O)N2CCCCCC2)s1)c1ccccc1F	16.9µM	0	-	0	0	-
O=C(CSc1nc(-c2cccc(F)c2)[nH]c1-c1ccccc1)Nc1ccc2c(c1)OCCO2	?	-	-	-	-	0
COc1ccc(/C=C/C(=O)Nc2ccccc2Cl)cc1S(=O)(=O)N1CCOCC1	0	0	-	0	0	-
N/N=C(/Cc1nc2ccccc2[nH]1)c1ccc([N+](=O)[O-])cc1	12µM	0	0	0	0	?
CCOc1ccc(-c2cccc(NC(=O)COc3ccccc3)c2)nn1	15µM	0	-	0	0	-
COc1cccc(/C(C)=N/NC(=O)c2cc(-c3cccnc3)nc3ccccc23)c1	0	0	0	0	0	0
Cn1ncc2c1ncn1nc(CCc3ccccc3)nc21	7.6µM	1.3µM	0	?	0.79µM	?
NS(=O)(=O)c1cccc(NC(=O)COC(=O)CCN2C(=O)c3ccccc3C2=O)c1	0	0	-	0	0	-
O=C(c1cc(-c2ccc(Cl)c(Cl)c2)on1)N1CCCC1	0	2.2µM	0	?	3.5µM	11µM
O=C(CN1CCCc2ccccc21)NCCc1ccc(F)cc1	0	0	0	0	0	0
COc1ccc(/C=C/C(=O)NC(=S)NNC(=O)c2ccco2)cc1	0	0	0	0	0	0
Nc1ccc(O)c2c(=O)cc(-c3ccccc3Cl)oc12	2.69µM	2.82µM	0	?	2.82µM	11.2µM
CCC1=Nc2ccccc2-c2nnc(SC)nc2O1	0	0	0	0	0	2µM
COc1cccc(Nc2cc(C)c3ccccc3n2)c1	24µM	0[1.84 µM]	-	?	0	-
O=C(N/N=C/c1ccc(O)cc1)c1cc(C23CC4CC(CC(C4)C2)C3)[nH]n1	13µM	0	-	0	0	-
O=C1CSC(c2cccc(F)c2)N1c1ccccc1 (stereo not drawn)	0	0	-	0	0	-
COc1ccc(NC(=O)COC(=O)c2ccc3ccccc3n2)cc1	0	0	-	0	0	-
Cc1nnc(NC(=O)C2=COCCO2)s1	0	0	-	?	0	-
Cc1scc(C(=O)N/N=C/c2ccc(Cl)s2)c1C	3.01µM	2.24µM	0	?	3.55µM	17.8µM
COc1ccc(Nc2nc(NN)nc(Nc3ccc(OC)cc3)n2)cc1	11µM	0	-	0	0	-
Cc1ccc(C(=O)c2oc3ccccc3c2NC(=O)COc2ccccc2Cl)cc1	0	-	-	-	-	0
Cc1ccc(CN2C(=O)SC(Nc3ccc(Cl)cc3)C2=O)cc1 (stereo not drawn)	0	-	-	-	-	0
SMILES	FLuc counter	Rab9 prom act	Luc counter	ELG1 genotox	NPC1 promoter act	SMN2 splice up
CN(C)c1ccc(/C=C2\CCCCC2=O)cc1	2.7µM	3.2µM	0	5.8µM	3.5µM	22µM
O=C(NNC(=O)c1cc(S(=O)(=O)N2CCOCC2)c(Cl)cc1Cl)c1ccccc1F	-	-	-	0	-	-
Cc1cc(/C=N\NC(=O)COc2cccc3cccnc23)c(C)n1-c1ccc(Br)cc1	4.78µM	0	0	0	0	0
CCC(C)C(=O)N1CCc2cc(-c3csc(N)n3)ccc21 (stereo not drawn)	5.36µM	1.41µM	0	5.8µM	2.51µM	11.2µM
Cc1sc(C(=O)Nc2ccc3ccccc3c2)cc1CC(=O)O	9.5µM	?	0	0	?	?
Cc1oc2cc3c(C(=O)N4CCCCC4)c(C)oc3cc2c1C(=O)N1CCCCC1	11µM	?	0	?	0	0
CCCCCCOc1ccc(/C=C/C(=O)Nc2sc3c(c2C(=O)OC)CCC3)cc1OC	0	-	-	-	-	0
O=c1ccc(S(=O)(=O)N2CCCC2)cn1Cc1ccc(F)cc1	0	0	-	0	0	-
COc1ccc(N2CCN(c3ncnc4c3cnn4-c3ccc(F)cc3)CC2)cc1	0	-	-	-	-	-
Cc1c(C(=O)Nc2ccc(F)cc2F)nnn1-c1ccccc1Br	0	-	-	-	-	-
O=C(NCCc1ccccc1)c1ccc(Cn2c(SCc3ccc(F)cc3)nc3cccnc32)cc1	4.78µM	-	-	-	-	-
Cc1c(CC(=O)NCCCC(=O)O)c(=O)oc2cc3oc4c(c3cc12)CCCC4	21µM	0	-	0	0	-
Cc1cc(C)nc(NC(=O)c2cccc(Br)c2)n1	0	0	-	0	0	-
O=C(Cc1ccc(Cl)cc1)N/N=C1\CCCc2ccccc21	0	0	0	0	0	0
Cc1ccc(NC(=O)c2ccc(-c3cccc(Cl)c3C)o2)cc1	7.6µM	-	-	-	-	0
CCOC(=O)c1ccc(-c2ccc3c(c2)CCC3)nc1C	1.5µM	1µM	-	3.7µM	1.6µM	-
CCOC(=O)N1CCN(C(=O)CNC(=O)c2ccc(Cl)cc2)CC1	0	0	-	0	0	-
O=C(N/N=C/c1ccc[nH]1)c1ccc([N+](=O)[O-])cc1	15µM	0	0	0	0	0[1.84 µM]
COc1ccccc1C(=O)NC(=S)N1CCc2ccccc21	0	0	0	0	0	0
COc1ccccc1CCNC(=O)Cc1c(C)c2ccc(O)cc2oc1=O	0	-	-	-	-	0
CCOc1ccc(S(=O)(=O)N2CCC(C(=O)OC(C)C(=O)N(C)C3CCCCC3)CC2)cc1 (stereo not drawn)	0	0	-	0	0	-
O=C(NNC(=S)Nc1ccccc1)Nc1ccccc1	?	0	0	0	0	5.6µM
COc1cccc(C(=O)Nc2c3c(nn2-c2ccc(C)cc2C)CS(=O)(=O)C3)c1OC	0	-	-	-	-	-
COc1ccccc1-c1nc(-c2ccncc2)no1	6.7µM	2µM	0	?	2µM	13µM
COc1ccc(S(=O)(=O)Nc2cccc(-c3ccc(N4CCC(C)CC4)nn3)c2)c(OC)c1	2.7µM	-	-	-	-	-
SMILES	FLuc counter	Rab9 prom act	Luc counter	ELG1 genotox	NPC1 promoter act	SMN2 splice up
CCN=C1NN=C(c2ccc(C)cc2)CS1	1.1µM	?	0	?	?	?
COc1ccccc1N1CCN(c2ccc3ccccc3n2)CC1	0.95µM	0.32µM	-	?	0.32µM	-
CCCCOC(=O)c1nnc(-c2ccccc2)o1	12µM	0	-	0	0	-
COc1ccccc1N1CCN(c2ccc(-c3ccccc3)nn2)CC1	0.76µM	0.28µM	8.9µM	?	?	?
CC(C)c1cc2cc3ccc(=O)oc3cc2o1	12µM	?	-	?	?	-
O=C(NCCCN1CCOCC1)c1sc2cc([N+](=O)[O-])ccc2c1Cl	?	0	0	0	0	0
O=C(CC12CC3CC(CC(C3)C1)C2)NC(=S)N1CCCCC1	0	0	0	0	0	0
Cc1ccc(Oc2ccc(Cl)cc2N)cc1	21.3µM	0	0	0	0	0
